Results as given in PubChem BioAssay (NCATS).
“And” between values parts separate entries of the source, which are not always exact repeats. Equal values may be shown once. Values without a mark were called inactive. Records with an inconclusive call do not appear. Where a call stands in place of a potency, no number is given. The source made the active and inactive calls. Calls follow the shape of the dose curve; as a rule, active = well fitted curve in the direction sought with a large enough effect; inconclusive = small, poorly fitted or top-dose-only effect, or another doubt; inactive = no such curve, though single readings can be large; an effect the other way counts as inactive or inconclusive.

How the values were obtained:
[1] = target: Tyrosine-protein kinase Yes (Homo sapiens) (UniProt P07947); experiment: qHTS for small molecule inhibitors of Yes1 kinase: Primary Screen (AID 686947); also: nearly all actives have a fitted effect of over 60% in size; also: potency is read from the fitted curve at half-maximal effect
Method in brief: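 Yes1 (4 nM) preincubated 20 min with compound, then 60 min room-temperature reaction with 0.1 mM ATP and 0.3 mg/mL poly(E4Y) in pH 7.5 Tris, 10 mM MgCl2. ADP measured by ADP-Glo luminescence, normalised to enzyme/no-enzyme controls.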

[2] = qHTS for small molecule inhibitors of Yes1 kinase: Counter Assay (AID 686950);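 also: no kinase present so only ADP-Glo detection of a fixed ADP amount is tested; luminescence from ADP-Glo reporting ADP in a fixed ATP and ADP mixture; series mostly up to about 77 µM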
Method in brief: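 Luminescence read-out from ADP-Glo quantifies a fixed ADP amount (0.02 mM ADP with 0.08 mM ATP) after 60 min at room temperature; signal is normalized between DMSO wells with ATP/ADP and with 0.1 mM ATP alone.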

[3] = qHTS Assay for Identifying Gametocytocidal Compounds (AID 743244); also: potency is read from the fitted curve at half-maximal effect;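 as to max response: actives lower the fluorescent signal which means gametocytes are killed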; conditions: P. falciparum 3D7 stage III-V gametocytes, alamarBlue, 72 h; max response: hits give low values
Method in brief: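 Using 20,000 stage III–V 3D7 gametocytes per well, compounds were incubated 72 h under 37 °C/5% CO2. Viability was then assessed by 24 h alamarBlue reduction, measured fluorometrically at 525/598 nm.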

Sequence of Tyrosine-protein kinase Yes (Homo sapiens) (P07947 whole entry, looked up): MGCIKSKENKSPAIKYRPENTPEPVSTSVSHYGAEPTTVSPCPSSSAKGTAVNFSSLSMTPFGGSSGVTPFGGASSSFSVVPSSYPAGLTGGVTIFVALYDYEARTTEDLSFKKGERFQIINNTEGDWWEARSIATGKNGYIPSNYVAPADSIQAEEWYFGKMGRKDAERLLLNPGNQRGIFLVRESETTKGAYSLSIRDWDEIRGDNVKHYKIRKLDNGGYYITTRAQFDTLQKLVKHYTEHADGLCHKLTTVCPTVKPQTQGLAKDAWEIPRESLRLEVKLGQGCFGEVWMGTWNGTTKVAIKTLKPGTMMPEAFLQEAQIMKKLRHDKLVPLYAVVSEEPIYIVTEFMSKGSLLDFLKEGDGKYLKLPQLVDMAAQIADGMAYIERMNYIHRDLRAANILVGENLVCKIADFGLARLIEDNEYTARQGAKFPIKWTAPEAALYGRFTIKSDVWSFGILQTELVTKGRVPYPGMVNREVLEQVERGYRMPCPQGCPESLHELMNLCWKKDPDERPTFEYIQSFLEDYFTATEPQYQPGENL

Row | SMILES | Potency [1] | outcome [2] | Potency [3] | max response [3] [%]
1 | COCCn1c2c([n+](Cc3cnccn3)c1C)C(=O)c1ccccc1C2=O | inactive | inactive |  | 
2 | C=CCn1c(=O)c2cnc(Nc3ccc(N4CCN(C)CC4)cc3)nc2n1-c1cccc(C(C)(C)O)n1 | 43.4 nM (active) | inactive | 3320 nM (active) | 
3 | CC(C)(C)c1cc(C(C)(C)C)c(NC(=O)c2c[nH]c3ccccc3c2=O)cc1O | inactive | inactive |  | 7.52
4 | CC(=O)Nc1sc2c(c1-c1nc3ccccc3s1)CNC2 | inactive | inactive |  | 20.9
5 | Cc1cn(-c2cc(NC(=O)c3ccc(C)c(Nc4nccc(-c5cccnc5)n4)c3)cc(C(F)(F)F)c2)cn1 | inactive | inactive |  | 
6 | COc1cc2nccc(Oc3ccc(NC(=O)C4(C(=O)Nc5ccc(F)cc5)CC4)cc3)c2cc1OC | 1090 nM (active) | inactive |  | 
7 | CCC[C@H](NC(=O)C(C#N)=Cc1cccc(Br)n1)c1ccccc1 | inactive | inactive |  | 
8 | O=C(NCCS(=O)(=O)c1ccc(C(F)(F)F)cn1)c1ccc(Cl)cc1 | inactive | inactive |  | 
9 | CC(C)C[C@H](NC(=O)CNC(=O)c1cc(Cl)ccc1Cl)B(O)O | inactive | inactive | 18700 nM (active) | 
10 | Cc1cc(Nc2cc(N3CCN(C)CC3)nc(C=Cc3ccccc3)n2)n[nH]1 | 30.7 nM (active) | inactive |  | 
11 | CC(=O)SC[C@@H](C)C(=O)N1CCC[C@H]1C(=O)N[C@@H](Cc1ccccc1)C(=O)O | inactive | inactive |  | 
12 | CC(NCc1ccc2c(c1)nc(NC(=O)c1ccc(-c3cn[nH]c3)s1)n2CC(C)(C)O)C(C)(C)C (stereo not drawn) | 5.5 nM (active) and 0.2 nM (active) | inactive |  | 
